Out of some 5,500 compounds screened, about 2,000 (36%) were called active. Another 18% or so got no clear call; they are omitted. No stated cut-off is given here; in the data, active means normalized growth mostly below about 0.91 (no sharp cut-off); inconclusive means no clear call, values can overlap the other calls; inactive means mostly above about 0.92. The list shows a part of the results.
Test: chemical genetic growth profiling, strain panel (AID 1159580);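 further: tested at 20 µM; growth read once vehicle control cultures reached saturation at 30 °C; 1 = growth at the plate median or of vehicle wells; lower values mean less growth of the strain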
Conditions: growth OD

Measured: normalized growth

O=C(/C=C/C=C/c1ccc2c(c1)OCO2)N1CCCCC1
inactive: S. cerevisiae deletion strains, locus YJR075W, strain HOC1, active compounds read low 0.9 | S. cerevisiae deletion strains, locus YKL009W, strain mrt4, active compounds read low 0.886 | S. cerevisiae deletion strains, locus YKL068W, active compounds read low 0.966 | S. cerevisiae deletion strains, locus YKL085W, strain MDH1 (second series), active compounds read low 0.953 | S. cerevisiae deletion strains, locus YKL085W, strain MDH1, active compounds read low 0.953 | S. cerevisiae deletion strains, locus YKL160W, strain elf1, active compounds read low 0.919 | S. cerevisiae deletion strains, locus YKL190W, strain CNB1, active compounds read low 0.974 | S. cerevisiae deletion strains, locus YKR026C, strain gcn3, active compounds read low 0.992 | S. cerevisiae deletion strains, locus YKR091W, strain srl3, active compounds read low 0.977 | S. cerevisiae deletion strains, locus YLL001W, strain dnm1, active compounds read low 0.935 | S. cerevisiae deletion strains, locus YLL026W, active compounds read low 0.956 | S. cerevisiae deletion strains, locus YLL041C, strain sdh2, active compounds read low 0.964 | S. cerevisiae deletion strains, locus YLR027C, strain aat2, active compounds read low 0.945 | S. cerevisiae deletion strains, locus YLR039C, strain RIC1, active compounds read low 0.72 | S. cerevisiae deletion strains, locus YLR058C, strain SHM2, active compounds read low 0.968 | S. cerevisiae deletion strains, locus YLR102C, strain apc9, active compounds read low 0.94 | S. cerevisiae deletion strains, locus YLR113W, strain HOG1, active compounds read low 0.973 | S. cerevisiae deletion strains, locus YLR258W, strain gsy2, active compounds read low 0.92 | S. cerevisiae deletion strains, locus YLR262C, strain YPT6, active compounds read low 0.785 | S. cerevisiae deletion strains, locus YLR330W, strain CHS5, active compounds read low 0.969 | S. cerevisiae deletion strains, locus YLR357W, strain rsc2, active compounds read low 1.08 | S. cerevisiae deletion strains, locus YLR370C, strain arc18, active compounds read low 0.952 | S. cerevisiae deletion strains, locus YLR371W, strain rom2, active compounds read low 0.959 | S. cerevisiae deletion strains, locus YLR384C, strain iki3, active compounds read low 0.976 | S. cerevisiae deletion strains, locus YML016C, strain PPZ1, active compounds read low 0.961 | S. cerevisiae deletion strains, locus YML032C, strain rad52, active compounds read low 0.914 | S. cerevisiae deletion strains, locus YML120C, strain ndi1, active compounds read low 0.932 | S. cerevisiae deletion strains, locus YML124C, strain tub3, active compounds read low 0.945 | S. cerevisiae deletion strains, locus YMR058W, strain fet3, active compounds read low 0.93 | S. cerevisiae deletion strains, locus YMR078C, strain ctf18, active compounds read low 0.932 | S. cerevisiae deletion strains, locus YMR125W, strain sto1, active compounds read low 0.961 | S. cerevisiae deletion strains, locus YMR129W, active compounds read low 0.959 | S. cerevisiae deletion strains, locus YMR205C, strain PFK2, active compounds read low 0.892 | S. cerevisiae deletion strains, locus YMR223W, strain ubp8, active compounds read low 0.91 | S. cerevisiae deletion strains, locus YMR231W, strain pep5, active compounds read low 0.99 | S. cerevisiae deletion strains, locus YMR263W, strain SAP30, active compounds read low 0.921 | S. cerevisiae deletion strains, locus YMR307W, strain GAS1, active compounds read low 0.621 | S. cerevisiae deletion strains, locus YNL067W, strain RPL9B, active compounds read low 0.907 | S. cerevisiae deletion strains, locus YNL128W, strain TEP1, active compounds read low 0.991 | S. cerevisiae deletion strains, locus YNL153C, strain GIM3, active compounds read low 0.953 | S. cerevisiae deletion strains, locus YNL183C, strain NPR1, active compounds read low 0.95 | S. cerevisiae deletion strains, locus YNL209W, strain ssb2, active compounds read low 0.949 | S. cerevisiae deletion strains, locus YNL233W, strain BNI4, active compounds read low 0.89 | S. cerevisiae deletion strains, locus YNL248C, strain rpa49, active compounds read low 0.94 | S. cerevisiae deletion strains, locus YNL250W, strain rad50, active compounds read low 0.95 | S. cerevisiae deletion strains, locus YNL271C, strain bni1, active compounds read low 0.933 | S. cerevisiae deletion strains, locus YNL298W, strain CLA4, active compounds read low 0.92 | S. cerevisiae deletion strains, locus YNL322C, strain KRE1 (second series), active compounds read low 0.965 | S. cerevisiae deletion strains, locus YNL322C, strain KRE1, active compounds read low 0.981 | S. cerevisiae deletion strains, locus YNR049C, strain mso1, active compounds read low 0.977 | S. cerevisiae deletion strains, locus YNR052C, strain pop2, active compounds read low 0.963 | S. cerevisiae deletion strains, locus YOL006C, strain TOP1, active compounds read low 0.598 | S. cerevisiae deletion strains, locus YOL012C, strain htz1 1.13 | S. cerevisiae deletion strains, locus YOL147C, strain pex11, active compounds read low 0.951 | S. cerevisiae deletion strains, locus YOR001W, strain rrp6, active compounds read low 0.956 | S. cerevisiae deletion strains, locus YOR061W, strain CKA2, active compounds read low 0.979 | S. cerevisiae deletion strains, locus YOR069W, strain VPS5, active compounds read low 0.98 | S. cerevisiae deletion strains, locus YOR070C, strain gyp1, active compounds read low 0.935 | S. cerevisiae deletion strains, locus YOR080W, strain dia2, active compounds read low 0.996 | S. cerevisiae deletion strains, locus YOR083W, strain WHI5, active compounds read low 0.909 | S. cerevisiae deletion strains, locus YOR106W, strain vam3, active compounds read low 0.925 | S. cerevisiae deletion strains, locus YOR136W, strain idh2, active compounds read low 0.964 | S. cerevisiae deletion strains, locus YOR144C, strain elg1, active compounds read low 0.948 | S. cerevisiae deletion strains, locus YOR231W, strain MKK1, active compounds read low 0.982 | S. cerevisiae deletion strains, locus YOR265W, strain rbl2, active compounds read low 0.961 | S. cerevisiae deletion strains, locus YOR290C, strain snf2, active compounds read low 0.929 | S. cerevisiae deletion strains, locus YOR316C, strain cot1, active compounds read low 0.946 | S. cerevisiae deletion strains, locus YPL055C, strain LGE1, active compounds read low 0.827 | S. cerevisiae deletion strains, locus YPL078C, strain atp4, active compounds read low 0.914 | S. cerevisiae deletion strains, locus YPL106C, strain sse1, active compounds read low 0.92 | S. cerevisiae deletion strains, locus YPL240C, strain hsp82, active compounds read low 0.946 | S. cerevisiae deletion strains, locus YPL241C, strain CIN2, active compounds read low 0.969 | S. cerevisiae deletion strains, locus YPL256C, strain CLN2, active compounds read low 0.914 | S. cerevisiae deletion strains, locus YPR119W, strain clb2, active compounds read low 0.936 | S. cerevisiae deletion strains, locus YPR141C, strain kar3, active compounds read low 0.946 | S. cerevisiae deletion strains, locus YPR167C, strain met16, active compounds read low 0.948 | S. cerevisiae deletion strains, strain wtn01, active compounds read low 0.9 | S. cerevisiae strains, strain wild type, active compounds read low 0.948
active: S. cerevisiae deletion strains, locus YKR001C, strain vps1, active compounds read low 0.796 | S. cerevisiae deletion strains, locus YLR221C, strain rsa3, active compounds read low 0.9 | S. cerevisiae deletion strains, locus YLR262C, strain YPT6 (second series), active compounds read low 0.71 | S. cerevisiae deletion strains, locus YLR268W, strain sec22, active compounds read low 0.807 | S. cerevisiae deletion strains, locus YLR320W, strain mms22, active compounds read low 0.808 | S. cerevisiae deletion strains, locus YLR342W, strain FKS1 (second series), active compounds read low 0.781 | S. cerevisiae deletion strains, locus YLR342W, strain FKS1, active compounds read low 0.851 | S. cerevisiae deletion strains, locus YLR418C, strain cdc73, active compounds read low 0.701 | S. cerevisiae deletion strains, locus YNL071W, strain lat1, active compounds read low 0.674 | S. cerevisiae deletion strains, locus YNL307C, strain MCK1, active compounds read low 0.729 | S. cerevisiae deletion strains, locus YOR184W, strain ser1, active compounds read low 0.753 | S. cerevisiae deletion strains, locus YOR270C, strain vph1, active compounds read low 0.633 | S. cerevisiae deletion strains, locus YPL051W, strain arl3, active compounds read low 0.896 | S. cerevisiae deletion strains, locus YPR163C, strain tif3, active compounds read low 0.856
